Screening results: PubChem, National Center for Advancing Translational Sciences (NCATS)
APEX1 inh – APE1 (human) endonuclease inhibition; recombinant APE1, TAMRA/BHQ-2 abasic DNA cleavage fluorescence; AID 2517; 350,000 compounds, 0.35% hits; P27695; Potency, µM (top dose mostly 65.8 µM), usual class: inhibitors; further: nearly all actives have a fitted effect of over 55% in size
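Activity was derived from the fluorescence gain between first and third kinetic reads (60 s intervals, ex 525/em 598 nm) after 50 nM THF-abasic TAMRA/BHQ-2 duplex was added to 0.75 nM APE1 preincubated 15 min with compound.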
RECQ1 helicase – inhibitors of human RECQ1 DNA helicase; P46063; RECQ1 DNA unwinding, red fluorescence kinetic read; Potency, µM (highest dose often 57.3 µM), actives largely listed as inhibitors; 240,000 compounds, 0.54% hits; AID 2549; further: nearly all actives have a fitted effect of over 30% in size
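50 nM RECQ1T1 preincubated 15 min with compound in Tris pH 8.0 buffer with MgCl2, DTT, Tween-20 and 2.5 ug/ml poly(dI-dC); started with 200 nM TAMRA/BHQ-2 forked duplex and 2 mM ATP. Unwinding read as fluorescence (525/598 nm), two reads 2 h apart.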
BLM helicase inh – Bloom syndrome helicase (human) inhibition. P54132. recombinant BLM DNA unwinding, fluorescence dequenching. Potency, µM (series often up to 56.1 µM), most hits filed as inhibitors. 350,000 compounds, 0.2% hits. AID 2528; further: nearly all actives have a fitted effect of over 35% in size
TR SRC2 fluor cs – Texas Red fluorescence interference in TRb-SRC2 counter-screen; TRb/SRC2 Texas Red total fluorescence interference; Potency, µM (titrated, usually from 106 µM); 280,000 compounds, 0.29% hits; active means well fitted curve in either direction with a large enough effect; inconclusive means small, poorly fitted or top-dose-only effect
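Human TRb ligand-binding domain at 0.6 uM with 20 nM Texas Red SRC2 peptide in Tris buffer containing 1 uM T3 and 5% DMSO, incubated with compound 5 h at ambient temperature. Total fluorescence (555/632 nm) calculated as parallel + 2 × perpendicular.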
WRN inhibitor – WRN helicase (human) inhibition | Potency, µM (top dose mostly 114 µM), actives largely listed as inhibitors | 360,000 compounds, 0.46% hits | AID 651768 | WRN helicase unwinding, fluorescent forked duplex, kinetic | Q14191; further: nearly all actives have a fitted effect of over 55% in size
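Enzyme (20 nM final) and test compound sit together 15 min at room temperature before substrate addition. Substrate is a single-forked duplex oligonucleotide (100 nM) labelled with fluorophore and quencher, with 2 mM ATP; helicase unwinding raises red fluorescence, read kinetically.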
TRb SRC2 PPI – disrupts binding of human TR beta to SRC2 | TRbeta-SRC2 peptide binding, fluorescence polarization; receptor liganded with 1 µM T3 | Potency, µM (series often up to 106 µM), usual class: inhibitors | 280,000 compounds, 0.065% hits | AID 1469 | P10828; further: nearly all actives have a fitted effect of over 50% in size
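Human TRb LBD (0.6 uM) plus Texas Red-labeled SRC2 peptide (20 nM), 1uM T3, 5% DMSO, 5 hr at ambient temperature. Decreased polarization (555/632 nm) flags inhibition; data normalized to free and bound peptide controls.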
Numbers stand for hits; n = inactive; u = inconclusive; x = no result shown; ! = not confirmed by another sample; [ ] = another dose, or the depositor's remark. Most compounds without a hit are left out; they make up all but 0.91% or so of the library. Unless noted, the call rests on the fitted dose curve; in most records, active means well fitted curve in the direction sought with a large enough effect; inconclusive means small, poorly fitted or top-dose-only effect, or another doubt; inactive means no such curve, though single readings can be large; an effect the other way counts as inactive or inconclusive.

SMILES	APEX1 inh	RECQ1 helicase	BLM helicase inh	TR SRC2 fluor cs	WRN inhibitor	TRb SRC2 PPI
CCOC(=O)c1ccn(-c2nc(-c3cccc(OC)c3)cc(C(F)(F)F)n2)n1	x	x	n	0.0022µM[quencher]	x	n
O=C1OC(NC(=O)c2ccccc2)C(n2cc(CO)nn2)=C1Cl (stereo unspecified)	n	n	n	n	50.1µM	n
O=C1C(c2ccccc2)=[N+]([O-])c2ccccc21	n	x	x	x	70.8µM	x
NC(=O)NC(CC(=O)NCCCc1ccccc1)c1ccc(Cl)cc1 (stereo unspecified)	n	n	n	u	n	13µM
Cc1cc(NC(=O)N2CCC(CN3CCOCC3)CC2)ccc1Br	x	x	n	79µM[quencher]	x	n
CCc1csc(CNC(=O)C2CCC(=O)N(Cc3cccc(OC)c3)C2)n1 (stereo unspecified)	x	x	x	x	n	x
CCOC(=O)CN1C(=O)S/C(=C\c2ccc(-c3ccc(C(=O)O)c(Cl)c3)o2)C1=O	15µM	x	n	x	n[11.6 µM]	x
C[C@H]1[C@@H](O)[C@@H](C)\C=C/C=C\C=C/C=C\C=C/C=C\C=C/[C@@H](O[C@H]2O[C@@H](C)[C@@H](O)[C@@H](N)[C@@H]2O)C[C@@H]2O[C@](O)(C[C@@H](O)C[C@@H](O)[C@@H](O)CC[C@@H](O)C[C@@H](O)CC(=O)O[C@H]1C)C[C@@H](O)[C@H]2C(=O)O (stereo in doubt)	n	n	n	u	x	n
O=C(COC(=O)c1ccc(Cl)c(S(=O)(=O)N2CCCC2)c1)NCc1ccccc1	7.5µM	x	x	x	n	x
O=c1/c(=C\c2cc([N+](=O)[O-])cc([N+](=O)[O-])c2O)sc2nc3ccccc3n12	35µM	14µM	n	45µM[quencher]	35µM	n
Clc1ccc(-c2nc3c4ccccc4ccn3c2Cc2ccsc2)cc1	x	x	x	x	n	x
CCOc1ccc(C(=O)N/N=C/c2ccc(-c3ccc(S(=O)(=O)Nc4ncccn4)cc3)o2)cc1	n	u	n	n	u	n
CCCCCC(CC)COC(=O)CC(C(=O)OCC(CC)CCCC)S(=O)(=O)O (stereo unspecified)	x	x	n	x	x	x
COc1ccc2c(c1)-c1nc(/N=C/c3ccc(O)c(OC)c3)sc1CC2	n	n	n	n	79µM	n
COc1cc(C=C2C(=O)C=CC2=O)ccc1O	x	x	x	x	10µM	x
O=C(O)c1ccccc1N/N=C/c1c(Sc2nnnn2-c2ccccc2)nc2ccccn2c1=O	35µM	u	n	n	n[11.6 µM]	n
COc1ccc(NS(=O)(=O)c2ccc3oc(SC(C)C(N)=O)nc3c2)cc1 (stereo unspecified)	n	x	n	x	n	x
O=C1NC(=Nc2ccc(Cl)cc2)/C(=C/c2ccco2)S1	u	n	11µM	n	n[11.6 µM]	n
O=C(NCCNCCO)C1(C(F)(F)F)C/C(=C\CCO)CCCO1 (stereo unspecified)	n	n	n	n	n	n
C=C(C)C(=O)Nc1cccc(C2=NOC3(C2)C[C@@H](C(N)=O)N(C(=O)c2cc([N+](=O)[O-])cc([N+](=O)[O-])c2)C3)c1 (stereo partly specified)	n	n	n	n	n	n
CC(C)(C)n1ncc2c(=O)n(Cc3ccccc3SC(F)(F)F)cnc21	n	x	x	x	x	x
OCc1cccc(Cl)c1Cl	n	n	n	n	x	n
Cc1ccc(CSc2nnc(SCC(=O)N/N=C/C=C/c3ccco3)s2)cc1	35µM	n	u	n	n	n
C[C@@H]1CN([C@@H](C)CO)C(=O)CCCn2nncc2CO[C@H]1CN(C)C	x	x	x	x	n	x
CCc1ccc(CNc2ccc(O)cc2)cc1	n	n	u	n	45µM	n
SMILES	APEX1 inh	RECQ1 helicase	BLM helicase inh	TR SRC2 fluor cs	WRN inhibitor	TRb SRC2 PPI
CC/C=C/CCCCCCCCCCOC(C)=O	x	x	x	n	x	n
Cc1ccc(-c2nn(-c3ccccc3)cc2C(=O)O)o1	u	32µM	n	n	x	n
CCNc1nc(NCC)n2c(SCC(=O)Nc3ccc(OC(F)F)cc3)nnc2n1	10.6µM	x	x	x	n[11.6 µM]	x
Cc1ccc2nc(Cl)c(-c3ccccc3)cc2c1	x	x	x	x	n	x
COc1ccc(N2CCN(C(CNC(=O)c3cccc(OC)c3)c3cccnc3)CC2)cc1 (stereo unspecified)	x	x	n	n	x	n
O=C(CCNC(=O)N1CCn2c1nc1ccccc12)NCc1ccc(F)cc1	n	x	n	x	n	x
Cn1nc(C(=O)Nc2ccc(F)c(Cl)c2)c2c1-c1ccccc1S(=O)(=O)C2	x	x	n	0.0063µM[quencher]	x	n
O=C(NC1=NCCS1)c1ccccc1OCc1ccccc1Cl	n	n	n	n	n	n
COc1ccc(NC(=O)c2cc(S(=O)(=O)N3CCCCC3)cn2C)cc1Cl	x	x	n	n	x	n
O=C(O)c1cc([N+](=O)[O-])c(Sc2nc3ccccc3[nH]2)c([N+](=O)[O-])c1	n	x	n	x	u	x
COc1ccc(C2CC(=O)c3cnc4c(-c5ccccc5)c(C)nn4c3C2)c(OC)c1 (stereo unspecified)	x	x	n	n	x	n
CCOc1ccc2nc(N3CCCC(C(=O)NCCc4ccc(SC)cc4)C3)sc2c1 (stereo unspecified)	x	x	n	40µM[quencher]	x	n
Cc1c(OCC(N)=O)ccc2c(-c3ccccc3)cc(=O)oc12	n	x	u	x	50µM	x
N#Cc1ccc(CSc2nnc(NC(=O)C3CC(=O)N(c4ccc5c(c4)OCCO5)C3)s2)cc1 (stereo unspecified)	14µM	28µM	n	n	n	n
CC[C@]12c3[nH]c4cc(CCC(=O)N(C)C)ccc4c3CCN1C(=O)[C@@H](CC(=O)NCCCOC)C[C@@H]2C(=O)N1CCN(C(=O)C2CC2)CC1	21.2µM	x	x	x	n	x
N#Cc1c(N)oc(-c2ccco2)c1-c1ccco1	u	n	n	n	n	n
CCOC(=O)CN1C(=O)N[C@H](c2ccc(Br)cc2)C(C(C)=O)=C1C	32µM	n	n	n	n	n
COc1cccc(NC(=O)Cn2c(=O)n(Cc3ccc4c(c3)OCO4)c(=O)c3oc4ccccc4c32)c1	x	x	n	n	x	n
COc1cc(/C=N/Nc2ccc(C(=O)O)cc2)cc(OC)c1OC	n	n	n	n	n	n
CCCOP(=O)(c1ccc(N(C)C)cc1)C(Nc1ccccc1)c1ccc(N(C)C)cc1 (stereo unspecified)	n	n	n	32µM[quencher]	n	n
CSc1ccc(C=NNc2ccc(S(=O)(=O)Nc3ccccc3C(=O)O)cc2[N+](=O)[O-])cc1	8.4µM	x	x	x	u	x
O=C(N/N=C/C=C\c1ccco1)c1cccs1	n	n	18µM	n	n[11.6 µM]	n
Cc1c(C(=O)N/N=C/c2ccc(-c3ccccc3[N+](=O)[O-])o2)sc(N)c1C#N	n	n	7.9µM	n	u	n
CCc1nnc(NC(=O)C2=CCN(S(=O)(=O)c3ccccc3)CC2)s1	n	n	n	n	n	n
